Reference: PubChem BioAssay (NCI)
The panel holds about 83,000 compounds, 20% with a hit somewhere; the sample as a whole holds those more often.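 Results are percent growth after 48 hours of single-concentration exposure. 100 means growth as in untreated cells, lower positive values show inhibition; negative values down to -100 show cell death.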 Activity calls are given as the source filed them. How the source made its calls: active means growth percent below 10; inactive means the rest.

Columns and labels:
Assay in all cases: NCI-60 one-dose screen, 48 h (100 = growth as untreated, 0 = no growth, -100 = all killed)
Conditions in all cases: 10 µM unless noted
[1] = test system: SR leukemia
[2] = test system: RPMI-8226 leukemia
[3] = test system: OVCAR-8 ovarian
[4] = test system: OVCAR-5 ovarian
[5] = test system: OVCAR-4 ovarian
[6] = test system: SK-OV-3 ovarian
[7] = test system: IGROV1 ovarian
[8] = test system: OVCAR-3 ovarian
[9] = test system: HS 578T breast
[10] = test system: NCI/ADR-RES ovarian
[11] = test system: T-47D breast
[12] = test system: BT-549 breast
[13] = test system: MDA-MB-435 melanoma
[14] = test system: SW-620 colon
[15] = test system: MCF7 breast
[16] = test system: HCT-116 colon
[17] = test system: HCC-2998 colon
[18] = test system: KM12 colon

Measured: growth

COc1cc(/C=N/NC(=O)c2ccc3nc(-c4ccc(Cl)cc4)[nH]c3c2)cc(OC)c1OC
inactive: [1] 45.7% | [2] 19.9% | [3] 60.5% | [4] 172% | [5] 102% | [6] 87.8% | [7] 68.4% | [8] 61.6% | [9] 48.3% | [10] 106% | [11] 15.9% | [12] 70.7% | [13] 64% | [14] 78.7% | [15] 12.1% | [16] 36.2% | [17] 80% | [18] 61.8%

CC1(C)CC(=O)C2=C(C1)OC(C(=O)c1ccccc1)C2c1cccc(Oc2ccccc2)c1 (stereo unspecified)
active: [11] 5.71%
inactive: [1] 26.2% | [2] 34.6% | [3] 48.5% | [4] 88.7% | [5] 28.6% | [6] 64% | [7] 89.5% | [8] 64.2% | [9] 68.4% | [10] 38.3% | [12] 40.1% | [13] 44.5% | [14] 54.2% | [15] 28.5% | [16] 33.8% | [17] 71.9% | [18] 37.7%

COc1cccc(/C=C2\CCc3ccccc3C2=O)c1
inactive: [1] 21% | [3] 92.5% | [4] 85.9% | [5] 88.5% | [6] 86.5% | [7] 80.7% | [8] 89.5% | [9] 87.4% | [10] 71.4% | [11] 75.3% | [12] 86.4% | [13] 58.2% | [14] 52.1% | [15] 27.5% | [16] 53.4% | [17] 94.7% | [18] 64%
active: [2] 6.5%

O=C(/C=C/c1ccco1)c1ccc(Nc2ccnc3cc(Cl)ccc23)cc1
active: [1] -50.4% | [2] -34.9%
inactive: [3] 81.3% | [4] 70.2% | [5] 103% | [6] 108% | [7] 120% | [8] 78.7% | [9] 114% | [10] 73.9% | [11] 83.7% | [12] 88.5% | [13] 92.5% | [14] 86.3% | [15] 56.1% | [16] 33.7% | [17] 60.7% | [18] 80.2%

NCCNc1ccc([N+](=O)[O-])cc1
inactive: [1] 100% | [2] 93% | [3] 113% | [4] 115% | [5] 112% | [6] 109% | [7] 111% | [8] 134% | [9] 106% | [10] 116% | [11] 106% | [12] 103% | [13] 113% | [14] 112% | [15] 101% | [16] 98.8% | [17] 115% | [18] 115%

COc1cccc(CNc2nnc(C)c(C)n2)c1O
inactive: [1] 102% | [2] 100% | [3] 99.2% | [4] 108% | [5] 103% | [6] 87% | [7] 107% | [8] 110% | [9] 108% | [10] 104% | [11] 94% | [12] 101% | [13] 111% | [14] 109% | [15] 97.3% | [16] 100% | [17] 96.4% | [18] 107%

O=C1NCCS(=O)(=O)/C1=C\C=C\c1cccc(C(F)(F)F)c1
active: [1] 6.61% | [2] -7.36% | [10] -37.5% | [16] -41.8%
inactive: [3] 20.4% | [4] 48.4% | [5] 53.4% | [6] 85.8% | [7] 35.5% | [8] 22.2% | [9] 51.1% | [11] 22.6% | [12] 20.2% | [13] 18.2% | [14] 28.3% | [15] 18.2% | [17] 19.6% | [18] 43.9%

CC(C)(C)n1cc(-c2ccnc(NCCNS(=O)(=O)c3cccc4ccccc34)c2)c(-c2cccc(O)c2)n1
inactive: [1] 30.1% | [2] 27.4% | [3] 65.9% | [4] 84.4% | [5] 80.1% | [6] 81.9% | [7] 87% | [8] 91% | [9] 84.6% | [10] 77% | [11] 31.4% | [12] 60.5% | [13] 78.6% | [14] 35.8% | [15] 49.4% | [16] 46.5% | [17] 66.3% | [18] 57.5%

COC(=O)c1sc(-c2ccc(C)cc2)cc1O
inactive: [1] 81.9% | [2] 103% | [3] 117% | [4] 112% | [5] 91.5% | [6] 114% | [7] 100% | [8] 99.6% | [9] 101% | [10] 99.8% | [11] 102% | [12] 107% | [13] 91.9% | [14] 103% | [15] 96.4% | [16] 96.6% | [17] 94.7% | [18] 95.8%

c1ccc(-c2cn3nc(-c4c[nH]c5ccccc45)sc3n2)cc1
inactive: [1] 21.7% | [2] 91.8% | [3] 93.3% | [4] 74.2% | [5] 70.4% | [6] 80.4% | [7] 56.5% | [8] 86.1% | [9] 84.5% | [10] 84.3% | [11] 62.6% | [12] 91.3% | [13] 26.5% | [14] 73.5% | [15] 59.1% | [16] 84.2% | [17] 89.6% | [18] 58.3%

O=C(Nc1ccccc1)Nc1ccccc1CNc1nc(Nc2ccc(OCCN3CCCC3)cc2)ncc1Cl
inactive: [3] 50.4% | [4] 106% | [5] 19.5% | [6] 86.1% | [7] 84.2% | [9] 66.3% | [10] 71% | [11] 55.7% | [12] 74.8% | [13] 55.2% | [14] 73% | [15] 48.9% | [16] 45.7% | [17] 58.3% | [18] 43.7%
active: [1] -6.4% | [2] -0.283% | [8] 2.33%

FC(F)(F)c1cc(N2CCCCC2)nc(NCCCNc2ccnc3cc(Cl)ccc23)n1
active: [1] -4.99%
inactive: [2] 39.9% | [3] 66.2% | [4] 87.6% | [5] 43.4% | [6] 72.1% | [7] 60% | [8] 54.8% | [9] 74.7% | [10] 44.9% | [11] 37.7% | [12] 61.2% | [13] 76% | [14] 94.3% | [15] 43.7% | [16] 39.3% | [17] 37.5% | [18] 64.7%

Cc1[nH]c(C2CC(c3ccc(C(F)(F)F)c(F)c3)=NN2C)c(C)c1C(=O)NCC(F)(F)F (stereo unspecified)
inactive: [1] 92.9% | [2] 92.4% | [3] 94.8% | [4] 98.4% | [5] 90.9% | [6] 105% | [7] 79.9% | [8] 107% | [9] 95.9% | [10] 98.8% | [11] 93.9% | [12] 107% | [13] 100% | [14] 103% | [15] 80.7% | [16] 101% | [17] 105% | [18] 97.8%

CCOC(=O)c1c(N)sc2cc(O)ccc12
inactive: [1] 93% | [2] 110% | [3] 100% | [4] 100% | [5] 108% | [6] 111% | [7] 97.1% | [8] 97.9% | [9] 99.9% | [10] 100% | [11] 85.7% | [12] 93.3% | [13] 107% | [14] 117% | [15] 104% | [16] 98.5% | [17] 111% | [18] 89.1%

COCCn1cc(-c2nc(-c3cc4cccnc4n3C)cs2)c2cc(OC)ccc21
inactive: [1] 31% | [2] 41% | [3] 48.9% | [4] 37.5% | [6] 50% | [7] 28.4% | [9] 56.8% | [10] 45.9% | [12] 27% | [13] 89.6% | [14] 77.1% | [16] 46.1% | [17] 39.6%
active: [5] 8.84% | [8] 6.53% | [11] -15.9% | [15] 2.86% | [18] 6.09%

CCN(CC)CCN1C(=O)c2c(c(C)c3c(oc4cc(OC)ccc43)c2C)C1=O
active: [15] -8.69%
inactive: [1] 29.3% | [2] 88.1% | [3] 90.6% | [4] 94.2% | [5] 73.8% | [6] 115% | [7] 42.2% | [8] 112% | [9] 118% | [10] 86.2% | [11] 104% | [12] 98.2% | [13] 95.6% | [14] 96.3% | [16] 94.1% | [17] 103% | [18] 102%

Cn1ncc(CC(=O)O)c1-n1nnc2cc(Cl)ccc2c1=O
inactive: [1] 87.6% | [2] 106% | [3] 99.6% | [4] 98.1% | [5] 94.6% | [6] 111% | [7] 103% | [8] 114% | [9] 91.5% | [10] 101% | [11] 102% | [12] 102% | [13] 92.7% | [14] 103% | [15] 110% | [16] 99.5% | [17] 107% | [18] 102%
